# ELG1 genotox: qHTS screen for small molecules that induce genotoxicity in human embryonic kidney (HEK293T) cells expressing luciferase-tagged ELG1 | HEK293T ELG1-luciferase reporter, luminescence, 16 h | Potency, µM (top dose mostly 46 µM), usual class: activators | hit rate 1.3% among 330,000; also: nearly all actives have a fitted effect of over 60% in size
#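 DMSO vehicle served as control against compound-treated ELG1-luciferase HEK293T cells; exposure lasted 16 hr at 37 °C and 5% CO2, followed by ONE-Glo luminescence detection after 30 min.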
# Luc counter: Counterscreen for Luciferase (Kinase-Glo TM) Inhibition; Potency, µM (titrated, usually from 38.3 µM), hits mostly inhibitors; Kinase-Glo luciferase, ATP luminescence, 8 min; AID 1379, 2008; hit rate 0.28% among 200,000; also: nearly all actives have a fitted effect of over 60% in size
#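 Inhibition of Kinase-Glo luciferase light generation was assessed at 10 uM ATP in pH 7.2 imidazole buffer, with luminescence measured after eight minutes at ambient temperature.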
# NPC1 prom act: qHTS Assay for NPC1 Promoter Activators | hit rate 2.4% among 320,000 | Potency, µM (doses to about 9.22 µM), usual class: activators | AID 485313, 2010 | Huh7 NPC1 promoter luciferase reporter, 24 h; also: nearly all actives have a fitted effect of over 60% in size
#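 Stably transfected Huh7 (NPC1 promoter→luciferase), 1500 cells/well in Opti-MEM + 10% FBS, 2 h settle, then compound 24 h at 37 °C. Luminescence after 10 min with Amplite reagent.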
# SMN2 splice up: qHTS Assay for Enhancers of SMN2 Splice Variant Expression | HEK293 SMN2-luciferase splicing reporter, luminescence, 30-36 h | Potency, µM (highest dose often 46.1 µM), actives largely listed as activators | hit rate 2.8% among 210,000 | AID 1458, 2008; also: nearly all actives have a fitted effect of over 55% in size
#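 qHTS luciferase splicing reporter: luminescence rises when SMN2 exon 7 is included in transfected HEK293 cells. Compound exposure lasted 30-36 h at 37C, with 4.5 mM final sodium butyrate as control, followed by a ONE-Glo read.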
# FLuc modulator: qHTS profiling assay for firefly luciferase inhibitor/activator using purifed enzyme and Km concentrations of substrates (counterscreen for miR-21 project); purified FLuc, Km substrates, luminescence inhibition; Potency, µM (highest dose often 57.5 µM), most hits filed as inhibitors; hit rate 6.9% among 360,000; AID 588342, 2011; also: nearly all actives have a fitted effect of over 55% in size
# Target sequence (P08659 whole entry, looked up): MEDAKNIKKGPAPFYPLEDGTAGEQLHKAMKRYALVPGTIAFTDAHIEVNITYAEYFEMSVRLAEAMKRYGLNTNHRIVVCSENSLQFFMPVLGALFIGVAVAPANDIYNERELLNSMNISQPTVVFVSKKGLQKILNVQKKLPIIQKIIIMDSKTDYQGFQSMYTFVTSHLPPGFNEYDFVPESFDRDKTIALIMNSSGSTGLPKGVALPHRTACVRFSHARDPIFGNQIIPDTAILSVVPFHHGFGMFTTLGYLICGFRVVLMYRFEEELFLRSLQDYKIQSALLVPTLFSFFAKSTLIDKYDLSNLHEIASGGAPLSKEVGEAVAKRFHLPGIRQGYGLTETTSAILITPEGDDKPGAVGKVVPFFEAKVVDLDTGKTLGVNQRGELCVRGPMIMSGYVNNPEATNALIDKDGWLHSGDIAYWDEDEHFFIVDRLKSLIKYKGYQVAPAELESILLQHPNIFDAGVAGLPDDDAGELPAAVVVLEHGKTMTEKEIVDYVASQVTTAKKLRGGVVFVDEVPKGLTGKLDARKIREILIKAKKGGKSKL
#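 Purified P. pyralis luciferase, 10 nM final, with Km-level 10 uM D-luciferin and 10 uM ATP in 50 mM Tris acetate pH 7.5, 10 mM Mg acetate, 0.01% Tween-20, 0.05% BSA; 6-point qHTS titration about 60 µM downward; luminescence read.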
# Rab9 promoter act: qHTS Assay for Rab9 Promoter Activators; Huh7 Rab9 promoter-luciferase reporter, luminescence, 24 h; Potency, µM (highest dose often 9.22 µM), actives largely listed as activators; hit rate 2.8% among 320,000; also: nearly all actives have a fitted effect of over 60% in size
#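 Using Huh7 cells stably transfected with Rab9 promoter–luciferase, compounds were incubated 24 h at 37 °C, 5% CO2; luciferase luminescence was read 10 min after reagent addition.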
# Numbers stand for hits; – = inactive; ? = inconclusive; · = not tested or not shown; [ ] = another dose, or the depositor's remark. Shown are actives, neighbours in structure and some others; about 7.4% of the full set was active somewhere. Calls follow the shape of the dose curve; as a rule, active = well fitted curve in the direction sought with a large enough effect; inconclusive = small, poorly fitted or top-dose-only effect, or another doubt; inactive = no such curve, though single readings can be large; an effect the other way counts as inactive or inconclusive.
SMILES,ELG1 genotox,Luc counter,NPC1 prom act,SMN2 splice up,FLuc modulator,Rab9 promoter act
CC(=O)NC(c1ccco1)c1cc(Cl)c2ccc(N3CCCCC3)nc2c1O (stereo not given),·,·,–,·,?,–
O=C(c1ccc(Nc2nc3ccccc3n3nnnc23)cc1)N1CCN(c2ccc(F)cc2)CC1,·,·,·,–,–,·
COc1ccc(/C=N/NC(=O)c2nc(-c3ccccc3)cc(-c3ccccc3)n2)cc1O,–,–,–,–,1.5µM,–
CC(=O)Oc1cccc(N2C(=O)C3C(C2=O)C2C=CC3C23CC3)c1 (stereo not given),–,–,–,–,–,–
CCOc1ccc(C(CC(=O)O)NC(=O)COc2ccccc2OC)cc1OC (stereo not given),–,–,–,22µM,–,–
Cc1c2cnn(-c3ccccc3)c(=O)c2c(C)n1C(C)C(=O)NCc1cccc(Br)c1 (stereo not given),·,·,·,–,–,·
O=C(O)c1ccc(-c2nc(-c3ccccc3)c(-c3cccs3)[nH]2)cc1,–,·,–,·,?,–
COc1ccc(/C(N)=N/OC(=O)c2ccc3c(c2)OCO3)cc1,?,–,?,11µM,2.1µM,?
COc1ccc(NC(=O)Cn2ccn(-c3ccc(C)c(C)c3)c(=O)c2=O)cc1Cl,·,·,·,·,–,·
COc1ccc(OCc2nnc(SCC(=O)Nc3cccc(Cl)c3)o2)cc1,–,·,–,·,19µM,–
COc1ccc2c(=O)cc(-c3ccc(O)cc3)oc2c1,·,–,·,·,·,·
CCc1ccc(CNC(=O)c2cc(=O)[nH]c3ccc(S(=O)(=O)N4CCCCC4)cc23)cc1,·,·,·,·,–,·
COc1ccc(/C(N)=N/OC(=O)c2cccs2)cc1,8.2µM,·,1.4µM,·,1.9µM,1.3µM
N/C(=N\OC(=O)c1ccncc1)c1cccc([N+](=O)[O-])c1,–,·,–,·,?,–
Cc1ccc(Cl)cc1Nc1nn2c(=O)c3ccc(C(=O)NC(C)c4ccccc4)cc3nc2s1 (stereo not given),·,·,·,·,–,·
CC1=NN(c2ccc(Br)cc2)C(=O)/C1=C/c1cccs1,–,–,–,–,7.6µM,–
CC(=O)c1cccc(NC(=O)c2ccc(CN3CCc4ccccc4C3)cc2)c1,–,·,–,·,?,–
COc1cccc([C@@H]2Oc3ccc(OC)cc3C(=O)[C@H]2OC(=O)NCc2ccc3c(c2)OCO3)c1,?,–,–,–,6µM,?
Cc1cc(C)c(C)c(OCC(=O)Nc2ccc(S(=O)(=O)Nc3nc(C)cc(C)n3)cc2)c1,·,·,·,–,?,·
Clc1ccc(-c2nsc(N3CCOCC3)n2)c(Cl)c1,3.26µM,·,0.794µM,·,4.26µM,1µM
COc1cc(C(=O)N/N=C/c2cn(Cc3ccccc3)c3ccccc23)ccc1O,–,·,–,·,17µM,–
Cc1ccc(NS(=O)(=O)c2cccc(C(=O)N/N=C/c3c(C)nn(-c4ccccc4)c3N3CCCC3)c2)c(C)c1,–,–,–,–[1.84 µM],–,–
CN1CCN(c2ccc(NC(=O)Cc3ccccc3)cc2)CC1,11.6µM,–,?,–,19µM,?
CCOc1ccc(NC(=O)N2CCN(S(=O)(=O)c3ccc4c(ccn4C)c3)CC2)cc1,·,·,·,·,–,·
N#Cc1c(/N=C/c2cccnc2)sc2c1CCCC2,–,·,–,·,2.69µM,–
SMILES,ELG1 genotox,Luc counter,NPC1 prom act,SMN2 splice up,FLuc modulator,Rab9 promoter act
Cc1[nH]c2ccccc2c1/C=N/NC(=O)c1cc(-c2ccncc2)nc2ccccc12,–,·,–,·,?,–
COC(=O)C1=C(C(=O)OC)[C@@H]2N(C)c3ccccc3[C@@]23C[C@@H](C(=O)OC)N(S(=O)(=O)c2ccc(C)cc2)C3=N1,·,–[7.66 µM],·,–[9.22 µM],·,·
O=C(Nc1nc(-c2ccc3c(c2)OCO3)cs1)C1COc2ccccc2O1 (stereo not given),–,–,–,–,?,–
CN(C)/C=N/c1sc2c(c1C#N)CCCC2,–,–,–,–,?,–
COC(=O)c1nnn(CC(=O)Nc2cc(F)ccc2F)c1C(=O)OC,·,·,·,–,–,·
O=C(Nc1cccnc1)c1cc(-c2cccc(Br)c2)nc2ccccc12,–,·,–,·,?,–
Cc1ccc(Nc2nc(-c3ccccc3)cs2)nc1,0.33µM,·,0.45µM,·,0.38µM,0.56µM
CCOc1ccc(NC(=O)Cn2nnc(-c3ccc(C(N)=O)cc3)n2)cc1S(=O)(=O)N1CCCC1,–,·,–,·,6.75µM,–
Cn1c([N+](=O)[O-])cnc1CN1CCN(CCO)CC1,·,–[7.66 µM],·,–[9.22 µM],·,·
COc1ccccc1-c1noc(-c2cccnc2)n1,21µM,–,–,–,?,–
Fc1cccc(/C=N/Nc2ncnc3nc[nH]c23)c1,–,?,?,10µM,19µM,3.5µM
Cc1ccc2c(=O)c(C(=O)c3cccc(Cl)c3)cn(CC(=O)Nc3ccccc3C(F)(F)F)c2n1,·,·,·,·,–,·
O=C(CSc1nnc(-c2ccncc2)o1)Nc1cc(F)ccc1F,?,·,2.8µM,·,–,2.8µM
COc1ccc2c(c1OC)C(=O)N(c1cccc(C(F)(F)F)c1)C2,?,–,?,13µM,5.4µM,4.5µM
COc1cc(C2C(=O)N(C3CCCCC3)CC(=O)N2CCc2ccccc2)ccc1OC(C)C (stereo not given),·,·,·,·,–,·
CCN(CC)c1ccc2cc(NC(=O)CCC(=O)O)c(=O)oc2c1,–,–,–,–,6.7µM,–
COc1cccc(C(=O)Nc2nnc(C(C)C)s2)c1,3.66µM,–,3.55µM,2.51µM,3.38µM,1µM
Cc1ccc(C(=O)c2cn(Cc3ccccc3F)c3cc4c(cc3c2=O)OCO4)cc1,·,·,·,–,–,·
Cc1nc2nc(NCc3ccc(Cl)cc3)[nH]n2c(=O)c1Cc1ccccc1,·,·,·,–,?,·
CCOc1ccccc1NC(=O)C(NS(=O)(=O)c1ccc2c(c1)CCC(=O)N2)c1ccccc1 (stereo not given),·,·,·,–,–,·
Cc1ccc(C(CC(=O)c2ccco2)SCCO)cc1 (stereo not given),?,–,–,–,11µM,–
CCOc1ccc(N(Cc2cc3cc(C)ccc3[nH]c2=O)C(=O)c2cccc(Cl)c2)cc1,·,·,·,–,–,·
Cc1ccc(-n2ncc3c(N(C)Cc4ccccc4)ncnc32)cc1,·,·,·,·,0.675µM,·
Cc1cccc(NC(=O)/C(C#N)=C/c2ccc[nH]2)c1C,?,·,?,·,–,4µM
O=C(COc1ccccc1)N1CCc2ccccc21,?,–,?,14µM,5.4µM,1.3µM
SMILES,ELG1 genotox,Luc counter,NPC1 prom act,SMN2 splice up,FLuc modulator,Rab9 promoter act
CCOc1ccccc1CNC(=O)c1cc2c(=O)n(Cc3ccccc3)ccc2nc1C,·,·,·,·,–,·
CCOc1ccc(CCNC(=O)CCCc2nnc3n(CC)c(=O)c4sccc4n23)cc1OCC,·,·,·,–,–,·
COc1ccc(NC(=O)c2oc3ccccc3c2NC(=O)c2ccco2)cc1,–,–,–,–,13µM,–
Cc1ccc(C(=O)O/N=C(\N)c2ccc(Br)cc2)cc1,13µM,–,–,–,2.4µM,–
COc1ccc(-c2ncncc2-c2ccccc2)c(O)c1,–,·,–,·,–,–
O=C(NCC1CCCO1)c1cc(-c2ccccc2)nc2ccc(Br)cc12 (stereo not given),–,·,–,·,2.4µM,–
O=C(/C=C/c1ccccc1)NNC1=NS(=O)(=O)c2ccccc21,–,–,–,·,24µM,–

# Source: PubChem (National Center for Advancing Translational Sciences (NCATS))
